Experiment [1] has as its system Thyroperoxidase (TPO), gene 54314. Kind of experiment: CCTE_Simmons_AUR_rTPO: CCTE's Amplex UltraRed Assay for Thyroperoxidase (TPO) Inhibition, Simmons Lab (AID 2283662).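 On AC50: potency for loss of signal meaning inhibition of peroxidase activity.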 The method, boiled down: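 Rat thyroid microsomal TPO + 25 uM AUR in 200 mM K phosphate; cpd 5 nM–87.5 uM [final], 8 conc, 0.5% DMSO; 300 uM H2O2 starts rxn; 37C dark 30 min; endpoint FI 544/590 nm; n=3.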

Experiment [2] is described as follows: Tanguay_ZF_120hpf_CFIN_legacy: (Legacy) Oregon State University Tanguay Lab 120 Hour Post-fertilization zebrafish Assay for Caudal Fin Malformation (AID 2283649). The method, boiled down:
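Binary presence or absence of caudal fin malformation at 120 hpf, read by brightfield microscopy, with DMSO as baseline. Larvae came from 5D wild-type embryos exposed statically from 6 hpf at 28C after pronase dechorionation.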

Experiment [3] is described as follows: Tanguay_ZF_120hpf_CIRC_legacy: (Legacy) Oregon State University Tanguay Lab 120 Hour Post-fertilization zebrafish Assay for Circulatory Malformation (AID 2283651). The method, boiled down: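 Binary circulatory-malformation call at 120 hpf via brightfield imaging, relative to DMSO controls. Embryos (5D strain, chorion removed) received static, light-shielded exposure at 28C.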

Read-out in experiment [4]: kallikrein-3 (KLK3), KLK3 (gene 354)
As to the kind of experiment: LTEA_HepaRG_KLK3: Life Technologies and Expression Analysis (LTEA) Assay for kallikrein-3 (KLK3) using HepaRG (AID 2283652; active means hit-call score of the fitted dose curve at least 0.9, where 1 is the maximum; inactive means score below 0.9). The settings on record: mRNA level, 48 h; actives raise or lower the signal. The method, boiled down:
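KLK3 transcript levels were measured by TaqMan qRT-PCR with normalisation to three housekeeping genes. HepaRG cultures received chemicals for 48 h at up to 100 uM (half-log, 8 points, 0.5% DMSO vehicle), fitted in both directions against DMSO.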

Read-out in experiment [5]: solute carrier (SLC22A6), SLC22A6 (gene 9356)
As to the kind of experiment: LTEA_HepaRG_SLC22A6: Life Technologies and Expression Analysis (LTEA) Assay for solute carrier (SLC22A6) using HepaRG (AID 2283653; active means hit-call score of the fitted dose curve at least 0.9, where 1 is the maximum; inactive means score below 0.9). The settings on record: mRNA level, 48 h; actives raise or lower the signal. The method, boiled down: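 Read-out is SLC22A6 transcript level by qRT-PCR, normalised to three housekeeping genes and fitted for gain or loss relative to 0.5% DMSO vehicle. Human HepaRG cells received chemicals at up to 100 uM for 48 h.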

Experiment [6] is described as follows: Tanguay_ZF_120hpf_SWIM_legacy: (Legacy) Oregon State University Tanguay Lab 120 Hour Post-fertilization zebrafish Assay for Swim Bladder Malformation (AID 2283654).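 Further: swim bladder malformation in each larva scored yes or no under brightfield.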 The method, boiled down: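 Static waterborne exposure of single dechorionated Tropical 5D zebrafish embryos, 6–120 hpf, 28C, 0.64% DMSO final. Read-out: swim bladder malformation, present/absent, relative to DMSO negative control; trimethyltin chloride 5uM served as positive control.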

Experiment [7] in a line: Tanguay_ZF_120hpf_TRUN_legacy: (Legacy) Oregon State University Tanguay Lab 120 Hour Post-fertilization zebrafish Assay for Truncated Body (AID 2283655). The method, boiled down: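 Truncated body is recorded as a binary endpoint at 120 hpf by brightfield imaging of wild-type 5D larvae. Exposure runs statically from 6 hpf at 28C with 0.64% DMSO; embryos dying earlier are not scored.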

Read-out in experiment [8]: solute carrier (SLC10A1), SLC10A1 (gene 6554)
As to the kind of experiment: LTEA_HepaRG_SLC10A1: Life Technologies and Expression Analysis (LTEA) Assay for solute carrier (SLC10A1) using HepaRG (AID 2283657; active means hit-call score of the fitted dose curve at least 0.9, where 1 is the maximum; inactive means score below 0.9). Conditions: mRNA level, 48 h; actives raise or lower the signal. The method, boiled down:
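Cryopreserved HepaRG cells are thawed, plated and cultured 48 h; medium is then switched to serum-free induction medium and chemicals added (8 points, max 100 uM, 0.5% DMSO). After 48 h, RNA is isolated and SLC10A1 quantified by qRT-PCR.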

Read-out in experiment [9]: matrix metalloproteinase-1 (MMP1), MMP1 (gene 4312)
As to the kind of experiment: LTEA_HepaRG_MMP1: Life Technologies and Expression Analysis (LTEA) Assay for matrix metalloproteinase-1 (MMP1) using HepaRG (AID 2283658; active means hit-call score of the fitted dose curve at least 0.9, where 1 is the maximum; inactive means score below 0.9). Conditions: mRNA level, 48 h; actives raise or lower the signal. The method, boiled down:
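HepaRG, ~100,000 cells/well, 48 h pre-culture; serum-free induction medium; test chemical 8 conc (max 100 uM, half-log), duplicate, 48 h; 0.5% DMSO; qRT-PCR MMP1, housekeeping-normalized; gain/loss fit vs DMSO.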

A short description of experiment [10]: Tanguay_ZF_120hpf_NC_legacy: (Legacy) Oregon State University Tanguay Lab 120 Hour Post-fertilization zebrafish Assay for Notochord and Tail Malformation (AID 2283656). The method, boiled down: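 Binary notochord-distortion calls, made by brightfield inspection, form the read-out; activity is fitted in the positive direction against DMSO. Exposure ran statically from 6 to 120 hpf at 28C with 0.64% DMSO.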

Molecules are shown by their SMILES. Several values for one entry are separate records, joined by “and”; a condition that tells them apart may be missing. Equal values may be shown once. Records with an inconclusive call do not appear. Activity calls are given as the source filed them. How the source made its calls, unless noted: active means hit-call score of the fitted dose curve at least 0.9, where 1 is the maximum; inconclusive means response in the unintended direction; inactive means score below 0.9.

For orientation: AC50 means the concentration giving half of the maximal activity seen. Turning to `O=C1c2ccccc2C(=O)C1C(=O)C(c1ccccc1)c1ccc(Cl)cc1` (configuration not stated), the AC50 in experiment [1] was 32.4 µM (active).

In the case of `CCCSP(=S)(OCC)Oc1ccc(SC)cc1` (configuration not stated), the compound was called inactive in [1].

For the compound `CCCCCCCCCCCCOS(=O)(=O)O`, the concentration at half-maximal activity (AC50) in experiment [1] is 28 µM (active) and 48.7 µM (active).

As for `Cc1cc(C)cc(C)c1`, the compound was called inactive in [2], in experiment [3], in experiment [4], in experiment [5], in experiment [6] and in experiment [7]. Moreover, the compound was classed as inactive in [8] and in [9].

Take `Oc1c(Cl)cc(Cl)cc1Cl`: the result in experiment [2], in experiment [3], in experiment [6], in [7] and in experiment [10] was inactive.

As to `CN(C)C(=S)S`, the outcome in [3], in experiment [6] and in experiment [7] was inactive. The values for the AC50 in experiment [10] and in experiment [1] were 1.05 µM (active) and 30.8 µM (active), respectively.

For `N#CCC#N`, the concentration at half-maximal activity (AC50) in experiment [1] was 7.66 µM (active).

With `O=C(NC(=O)c1c(F)cccc1F)Nc1ccc(Cl)cc1`, the AC50 in [1] is 25.4 µM (active).

`Clc1cccc(Cl)c1Cl`: the result in experiment [2], in experiment [3], in [6], in [7] and in experiment [10] was inactive.

As to `Oc1cc(Cl)c(Cl)cc1Cl`, the compound was classed as inactive in [2], in experiment [3], in experiment [6], in experiment [7] and in experiment [10].

As to `O=C(CBr)c1ccc(O)cc1`, in experiment [1], the concentration at half-maximal activity (AC50) was 6.82 µM (active) and 5.72 µM (active).

For `CCOc1ccc(N)cc1`, the concentration at half-maximal activity (AC50) in experiment [1] is 1.75 µM (active).

As to `N#CS`, the AC50 in experiment [1] is 10.6 µM (active) and 8.87 µM (active).

For the compound `COC(=O)Nc1cccc(OC(=O)Nc2cccc(C)c2)c1`, in experiment [1], the AC50 is 0.398 µM (active).

The values above are taken from PubChem BioAssay (EPA / NIEHS).
